PubChem BioAssay (NCI)
Compounds without any hit were thinned out: in the full panel of roughly 83,000, 20% have a hit.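 A percent growth of 40 corresponds to 60% growth inhibition; 0 means no net growth; -100 means all cells died. Active threshold: below 10.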 Values without a mark were called inactive. Activity calls are given as the source filed them.

tested on: HCT-116 colon; experiment: NCI-60 one-dose screen, 48 h (100 = growth as untreated, 0 = no growth, -100 = all killed); settings: 10 µM unless noted

Compound | growth
CCN1CCN(c2ccc(NC(=O)Nc3ccc4c(ccn4-c4ccnc(C(=O)NC)c4)c3)cc2C(F)(F)F)CC1 | 58.6%
O=C(CCCCCCN1CC(=O)N2[C@@H](c3ccccc3Br)c3[nH]c4ccccc4c3C[C@H]2C1=O)NO | 12.7%
COc1ccc2[nH]cc(-c3nc(N)nnc3-c3cn(C)c4ccc(Br)cc34)c2c1 | 18.1%
C#Cc1nc(/C=C\CCCCCCC(=O)NO)cs1 | 20.5%
CC(=O)OC[C@]12CC[C@@H](C(=O)/C=C/c3cccnc3)[C@@H]1[C@H]1CC[C@@H]3[C@@]4(C)CC[C@H](OC(C)=O)C(C)(C)[C@@H]4CC[C@@]3(C)[C@]1(C)CC2 | -61.2% (active)
C[C@@H]1OCC2(CCN(c3cnc(C(=O)Nc4cc(F)cc5cccnc45)cn3)CC2)[C@@H]1N | 15.7%
CC1=C(C)C(=O)C(Nc2ccc(C)c(C)c2)=C(Br)C1=O | 34.7%
Cc1ccccc1Nc1nc(SC(C)C)nc(-c2ccccc2)c1C#N | 2.97% (active)
O=C1c2ccccc2C23C(=C(c4cncnc4)c4ccccc42)CCCN13 (stereo unspecified) | 97.9%
CC1=C(C)C(=O)C(Nc2cccc(C(=O)OC(C)(C)C)c2)=C(Cl)C1=O | 72.6%
CC(=O)Nc1cc(N2CCOCC2)c2nc(NC(=O)c3[nH]c(C)c(Cl)c3Cl)sc2c1 | 68.5%

tested on: HCC-2998 colon; experiment: as above; settings: 10 µM unless noted

Compound | growth
CCOc1cccc(/C(N)=N/C(N)=N/c2nc3ccccc3s2)c1 | 111%
Cc1ccc2c(n1)C(=O)C(Cl)=C(Nc1cc(C(F)(F)F)cc(C(F)(F)F)c1)C2=O | 96.5%
CC(C)(C)OC(=O)NCc1ccc(CNc2c([N+](=O)[O-])cnc3ccccc23)cc1 | 84.7%
C#CCOc1cccc(-c2nc(N)nc(Nc3ccccc3SSc3ccccc3Nc3nc(N)nc(-c4cccc(OCC#C)c4)n3)n2)c1 | 94.6%
CN1CCN(c2ccc(Nc3nc(NCCNS(=O)(=O)c4ccccc4)c4sccc4n3)cc2)CC1 | 106%
C=C(C=O)[C@@H]1CC[C@]2(C(=O)O)CC[C@]3(C)C(CC[C@@H]4[C@@](C)(CCC#N)[C@H](C(=C)C=O)CC[C@]43C)[C@@H]12 (stereo partly specified) | 108%
O=C(CSc1nc2ccccc2c(=O)n1-c1ccccc1)N/N=C/c1ccc(Oc2ccc(Br)cc2)cc1 | 87.1%
CC(C)C(/C=C/c1[nH]ncc1-c1cc(Cl)ccc1O)N1CCOCC1 (stereo unspecified) | 104%
N#Cc1c(-c2cccs2)cc(-c2cnccn2)nc1SCC(=O)N/N=C/c1ccc(Cl)cc1 | 119%
CN1CCN(c2ccc(Nc3nc(NCCCNS(=O)(=O)c4ccc(Cl)cc4)c4sccc4n3)cc2)CC1 | 20%
O=C1[C@@H]2Cc3c([nH]c4ccccc34)[C@H](c3ccc(Br)cc3)N2C(=O)CN1C1CCN(Cc2c(Cl)cccc2Cl)CC1 | 101%
COc1ccc(NC(=O)CCCCCCNC(=O)C(O)(O)C(F)(F)F)cc1 | 55.9%
CCCCSC1=C(Cl)CN(c2ccc(Cl)cc2)C1=O | 107%
CN(C)CCCOc1ccc(C(=C(c2ccccc2)C2CCCC2)c2ccc(OCCCN(C)C)cc2)cc1 | -83.9% (active)
CN1CCN(c2ccc(Nc3nc(NCCCNS(=O)(=O)c4cccc5ccccc45)c4sccc4n3)cc2)CC1 | -51.4% (active)
CCN(CC)c1ccc(/C=N/NC(=O)c2ccc(S(N)(=O)=O)cc2)cc1 | 43%
C#C[C@]1(O)CC[C@H]2[C@@H]3CC=C4c5sc(Nc6cc(C)cc(C)c6)nc5CC[C@]4(C)[C@H]3CC[C@@]21C | 40.2%
CN(C)c1ccc(-c2cc(-c3c[nH]c4ccccc34)nc(N)c2C#N)cc1 | 49.7%
C#C[C@]1(O)CC[C@H]2[C@@H]3CC=C4c5sc(Nc6cc(Cl)ccc6OC)nc5CC[C@]4(C)[C@H]3CC[C@@]21C | 54.3%
Cc1cc(=O)[nH]c(O)c1C#N | 114%

Compound | growth
Cc1ccc(C(=O)CSc2nc3ccccc3c(=O)n2C)cc1 | 113%
O=C(NCCNc1cc(-c2cn(-c3ccccc3)nc2-c2cccc(O)c2)ccn1)Nc1cc(C(F)(F)F)cc(C(F)(F)F)c1 | 96.2%
N/C(=N\C(N)=N\c1nc2ccccc2s1)c1ccc(Cl)cc1 | 102%
C#CCN(C)CCCOc1ccc(NCc2ccc(/C=C/C(=O)NO)cc2)cc1Cl | -43.2% (active)
C#CCOc1ccccc1/C=N/Nc1nc(-c2ccc(Cl)cc2)cs1 | 120%
O=S(=O)(NCCCNc1nccc(-c2[nH]c(-c3ccccc3)nc2-c2ccc(F)c(O)c2)n1)c1cccc(F)c1 | 114%
O=C(CSc1nc2ccccc2c(=O)n1CCc1ccccc1)Nc1ccc(S(=O)(=O)Nc2ccc(Cl)nn2)cc1 | 102%
Nc1nc(=O)n([C@H]2C[C@H](O)[C@@H](CO)O2)cc1C=O | 87.7%
O=C(Nc1ccc(Cl)c(C(F)(F)F)c1)Nc1ccc2c(ccn2C(=O)c2cccc(F)c2)c1 | 44.1%
CCN1CCN(c2ccc(NC(=O)Nc3ccc4c(ccn4-c4ccnc(C(=O)NC)c4)c3)cc2C(F)(F)F)CC1 | 93.9%
O=C(CCCCCCN1CC(=O)N2[C@@H](c3ccccc3Br)c3[nH]c4ccccc4c3C[C@H]2C1=O)NO | 56.9%
COc1ccc2[nH]cc(-c3nc(N)nnc3-c3cn(C)c4ccc(Br)cc34)c2c1 | 58.9%
C#Cc1nc(/C=C\CCCCCCC(=O)NO)cs1 | 98.8%
CC(=O)OC[C@]12CC[C@@H](C(=O)/C=C/c3cccnc3)[C@@H]1[C@H]1CC[C@@H]3[C@@]4(C)CC[C@H](OC(C)=O)C(C)(C)[C@@H]4CC[C@@]3(C)[C@]1(C)CC2 | -63.2% (active)
C[C@@H]1OCC2(CCN(c3cnc(C(=O)Nc4cc(F)cc5cccnc45)cn3)CC2)[C@@H]1N | 84.3%
CC1=C(C)C(=O)C(Nc2ccc(C)c(C)c2)=C(Br)C1=O | 96.4%
Cc1ccccc1Nc1nc(SC(C)C)nc(-c2ccccc2)c1C#N | 86.4%
O=C1c2ccccc2C23C(=C(c4cncnc4)c4ccccc42)CCCN13 (stereo unspecified) | 103%
CC1=C(C)C(=O)C(Nc2cccc(C(=O)OC(C)(C)C)c2)=C(Cl)C1=O | 99%
CC(=O)Nc1cc(N2CCOCC2)c2nc(NC(=O)c3[nH]c(C)c(Cl)c3Cl)sc2c1 | 109%
